Compounds with a hit are over-represented: about 2.4% of the library has one in this group of screens.
TMEM16A inh = inhibitors of mouse TMEM16A calcium-activated chloride channel; AID 588511; 310,000 compounds, 1.2% hits; Q8BHY3; HEK293 TMEM16A/YFP iodide influx fluorescence, ionomycin; normalized B-score (activity score, 25-100; higher = stronger inhibition) at 10 µM;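 active = ratio plate-corrected score three or more library SD toward inhibition, starting fluorescence score within five deviations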;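 note: score derived from kinetic fluorescence span divided by baseline fluorescence per well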
CHT PAM = human CHT allosteric activation; AID 488977; CHT-expressing cells, membrane potential dye, choline EC20; stronger effect = higher value; LV-AA mutant CHT in HEK293 cells; B-score at 10 µM; Q9GZV3; 310,000 compounds, 0.49% hits;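 active = initial fluorescence not abnormally high and integrated response B-score, plate-corrected, over 3 SD above library mean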
Target sequence (Q9GZV3 whole entry, looked up): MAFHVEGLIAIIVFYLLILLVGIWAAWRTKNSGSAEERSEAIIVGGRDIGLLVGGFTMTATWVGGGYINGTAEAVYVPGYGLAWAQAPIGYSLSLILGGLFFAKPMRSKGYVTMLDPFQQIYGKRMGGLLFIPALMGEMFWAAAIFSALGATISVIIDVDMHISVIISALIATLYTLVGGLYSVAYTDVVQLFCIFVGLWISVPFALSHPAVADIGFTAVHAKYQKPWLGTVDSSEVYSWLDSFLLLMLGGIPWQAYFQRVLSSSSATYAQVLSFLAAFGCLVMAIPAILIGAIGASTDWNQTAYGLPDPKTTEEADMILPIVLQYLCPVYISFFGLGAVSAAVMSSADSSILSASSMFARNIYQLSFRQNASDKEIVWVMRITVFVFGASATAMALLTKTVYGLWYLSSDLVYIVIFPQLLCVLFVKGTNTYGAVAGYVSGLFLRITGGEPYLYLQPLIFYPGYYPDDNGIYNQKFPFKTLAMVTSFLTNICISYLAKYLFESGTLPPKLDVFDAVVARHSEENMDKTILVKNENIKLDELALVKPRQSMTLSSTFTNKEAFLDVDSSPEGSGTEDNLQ
ANO1 activ = activators or potentiators of mouse TMEM16A chloride channel; B-score at 10 µM; 340,000 compounds, 0.3% hits; HEK293 TMEM16A/YFP-H148Q/I152L, iodide quench fluorescence; stronger effect = lower value;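 active = fluorescence-ratio B-score plate-corrected deviation score at least 3 library SD below zero, with starting fluorescence score within 5 deviations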;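 note: channel opened by trigger with iodide after compound preincubation; score built on the fluorescence ratio of max minus min over baseline; more negative score means more quench and so TMEM16A activation or potentiation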
CHT block = inhibitors of human choline transporter CHT | Q9GZV3 | CHT-expressing cells, membrane potential dye, choline response; stronger effect = lower value | B-score at 10 µM | 310,000 compounds, 0.86% hits;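 active = B-score over 3 SD under the library average, and starting fluorescence ratio not unusually high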;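 note: choline stimulus applied at its EC90 after an EC20 pre-addition; B-score computed on integrated fluorescence ratio after choline addition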
Starred values were filed as active, the others as inactive; i = inactive; . = no result shown; ! = not confirmed by another sample.

SMILES | TMEM16A inh | CHT PAM | ANO1 activ | CHT block
COc1ccc(-c2cc(-c3ccccc3)c(C#N)c(S(C)=O)n2)cc1 (stereo not given) | i | i | -8.1* | i
Cc1noc(NS(=O)(=O)c2ccc(NC(=O)c3cc(=O)c4ccccc4o3)cc2)c1C | i | i | i | i
CC1CCCN(c2ccc3nc4ccccc4c(=O)n3n2)C1 (stereo not given) | i | i | i | i
Cc1c(Cl)ccc2c(C(O)CBr)cc(-c3ccccc3)nc12 (stereo not given) | . | . | i | .
CCN(C(=O)CSc1nc(C)nc2sc(C)c(C)c12)c1ccc(F)cc1 | . | . | -41* | .
COC(=O)c1ccc(CSc2nc3ccccc3[nH]2)o1 | i | i | i | i
O=C(N/C(=C/c1cccs1)c1nc2ccccc2[nH]1)c1ccccc1 | i | i | i | i
O=C(CN1C(=O)C2CC=CCC2C1=O)OCCN1C(=O)c2ccccc2C1=O (stereo not given) | i | i | i | i
COc1ccccc1C1CCN(c2cc(O)ccc2[N+](=O)[O-])CC1 | 100* | i | i | i
COc1cccc(NC(=O)C(C)Sc2nnc(C3CC3)n2C2CC2)c1 (stereo not given) | . | . | -32* | .
COc1cccc(C(=O)NC2CCN(CC(=O)Nc3ccccc3Cl)CC2)c1 | i | i | i | i
CC(C)(C)C(=O)Cn1c(=N)n(Cc2ccccc2)c2ccccc21 | i | i | i | i
Fc1ccc(Cn2cnc3ccccc32)cc1 | i | i | i | i
COc1cc2c(cc1NC(=O)CCCN1C(=O)CCC1=O)oc1ccccc12 | i | i | i | i
O=C(O)CC1=C(O)C(=O)N(c2ccccc2)C1c1ccccc1 (stereo not given) | i | i | i | i
CS(=O)(=O)N1CCc2cc(-c3csc(NC(=O)Cc4ccccc4)n3)ccc21 | 25* | i | i | i
COc1ccc(C(C)=O)cc1COC(=O)c1cc(C)oc1C | i | i | -11* | i
Cc1ccc(/C=N/NC(=O)c2n[nH]c3c2CCCC3)cc1 | i | i | i | i
CCCCn1cnc2c(c(-c3ccccc3)c(-c3ccccc3)n2Cc2ccco2)c1=N | 100* | i | i | i
CCN(CC)S(=O)(=O)c1ccc(C(=O)NC2=C(C(=O)OC)SCC2)cc1 | i | i | i | i
COc1ccccc1-n1cnc2cc(NCc3ccco3)ccc21 | i | 13* | i | i
CCOC(=O)c1c(NC(=O)c2cc(C(C)C)on2)sc(C(C)=O)c1C | i | i | -12* | i
CCC1CCCCN1C(=O)c1cc(COc2ccc3ncccc3c2)on1 (stereo not given) | 25* | i | i | i
CCn1c(=O)c(C(=O)NNS(=O)(=O)c2ccc(NC(=O)OC)cc2)c(O)c2ccccc21 | i | i | i | i
CC(=O)c1cn(CC(=O)NCC2CCCO2)c2ccccc12 (stereo not given) | i | i | -4.8* | i
SMILES | TMEM16A inh | CHT PAM | ANO1 activ | CHT block
CC(OC(=O)c1ccccc1NS(=O)(=O)c1cccc(C(F)(F)F)c1)C(=O)N(C)Cc1ccccc1 (stereo not given) | 100* | i | i | i
O=C(CN1C(=O)c2ccccc2C1=O)NC1CCC(O)CC1 (stereo not given) | . | . | i | .
O=C(CCCOc1ccc(Cl)cc1Cl)N1CCCc2ccccc21 | 100* | i | i | i
Cc1ccc(C)c(C(C)NC(=O)c2ccncc2)c1 (stereo not given) | i | i | i | i
CN(C)CCNC(=O)c1csc(Nc2cccc3ccccc23)n1 | i | i | i | -9.9*
Oc1cc2c(cc1O)C1c3ccc(O)c(O)c3OCC1(O)C2 (stereo not given) | i | i | -12* | i
O=C(NCCc1ccccc1)C1CCCN1C(=O)Nc1cccc(Cl)c1 (stereo not given) | i | i | i | i
O=C1Nc2ccccc2C(=O)N2[C@H](c3cccc(Br)c3)[C@@H]3C(=O)N(Cc4ccccc4)C(=O)[C@@H]3[C@H]12 | i | i | -7.1* | i
O=C(Nc1ccc(Cl)cc1)Nc1ccccc1NS(=O)(=O)c1cccs1 | 100* | i | i | i
CC1=NN(c2ccc(Br)cc2)C(=O)/C1=C/c1ccc(-c2ccccc2C(=O)O)o1 | i | i | i | -7.2*
CCSc1nnc(N2C(=O)C(O)=C(C(=O)c3ccco3)C2c2cccc(OC)c2)s1 (stereo not given) | i | i | -6.9* | i
COc1cc(Cl)c(C)cc1NC(=O)CSc1cc(Cl)ccc1Cl | 100* | i | i | i
CN1C(=O)Cc2cc(S(=O)(=O)NCc3cccs3)ccc21 | i | i | i | i
CCC(=O)Nc1nnc(SCCOC)s1 | 25* | i | i | i
Cc1nnc(SCC2=C(C(=O)O)N3C(=O)[C@@H](NC(=O)Cn4cnnn4)[C@H]3SC2)s1 | 100*! | i | i | i
O=C(CNCCO)Nc1ccc(F)c(Cl)c1 | i | i | i | i
COc1ccc(NC(=O)CNC(=O)c2c(C)nn(C)c2Cl)cc1 | i | i | i | i
CCN1CCN(C(=O)c2ccc3c(=O)n(CCc4ccccc4)c(=O)[nH]c3c2)CC1 | i | i | i | i
O=C(NCC(c1cccs1)N1CCOCC1)c1ccccc1NS(=O)(=O)c1cccc([N+](=O)[O-])c1 (stereo not given) | i | i | i | i
COC(=O)C1(Cc2cc(-c3ccc(OC)cc3OC)no2)CCN(C(=O)OC(C)(C)C)CC1 | 25* | i | i | i
CCCOC(=O)c1ccc(NC(=O)c2cnccn2)cc1 | i | i | i | i
COc1ccc(S(=O)(=O)N2CCC(C(=O)NCC3CC3)CC2)cc1 | i | i | i | i
Cc1cc(C(=O)COC(=O)c2ccc(O)cc2)c(C)n1-c1ccccc1F | i | i | -29* | i
CC1CCN(c2nc3c(c(=O)[nH]c(=O)n3C)n2CCSc2ncccn2)CC1 | . | . | i | .
Cc1ccc(O)c(CNc2cnc3ccccc3c2)c1 | 25* | i | i | i
SMILES | TMEM16A inh | CHT PAM | ANO1 activ | CHT block
CC1=C(SCc2ccccc2)C(=O)c2ccccc2C1=O | . | . | i | .
O=C1CC(c2ccco2)CC(O)=C1C=Nc1cc(Cl)ccc1O (stereo not given) | i | i | i | i
CCc1ccc(CNC(=O)c2ccc(OC)c(OC3CCN(C(C)C)CC3)c2)nc1 | i | i | i | -9.6*
O=C(O)CC1=C(O)C(=O)N(c2ccccc2)C1c1ccc(Br)cc1 (stereo not given) | i | i | -13* | i
COc1ccc(CC(=O)OCC(=O)N2CCc3ccccc32)cc1OC | . | . | -25* | .
Cc1cc(C(=O)COC(=O)c2ccc[nH]c2=O)c(C)n1-c1ccccc1F | i | i | i | i
